About 83,000 compounds went through this panel and 20% of them were active in at least one assay; those are over-represented in the sample as a whole.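 In brief: 96-well plates, 48 h treatment, single concentration, percent growth endpoint.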 Values without a mark were called inactive. Activity calls are given as the source filed them. How the source made its calls: active means growth percent below 10; inactive means the rest.
Tested on: HCT-116 colon
Assay: NCI-60 one-dose screen, 48 h (100 = growth as untreated, 0 = no growth, -100 = all killed)
Settings: 10 µM unless noted

Structure (SMILES)	growth
Cc1cc(=O)oc2cc(Oc3nc(-c4ccccc4)cn4c(-c5ccccc5)cnc34)ccc12	39.3%
Cc1ccc2c(n1)C[C@H](C(C)(C)O)CC[C@H]2C	97.4%
Nc1nc(N)c2c(n1)NC(c1cccc(Nc3ccnc4cc(C(F)(F)F)ccc34)c1)CC(c1ccc(Cl)cc1)=N2 (stereo not given)	15.1%
C(CCCSC1=NCCN1)CCSC1=NCCN1	90.7%
O=S(=O)(Nc1ccc(Br)cc1)c1ccc(-c2cnc(C3CC3)o2)cc1	18.7%
Nc1n[nH]c2cccc(C#Cc3cccc(C(=O)Nc4ccc(Cl)c(C(F)(F)F)c4)c3)c12	28.5%
NC(=N\N=C/c1ccc(Cl)cc1Cl)/C(N)=N\N=C/c1ccc(Cl)cc1Cl	21.9%
COc1cc(C(=O)/C=C/c2c(-c3cccs3)nc3sc(C)cn23)cc(OC)c1OC	2.71% (active)
Nc1nc(=O)n([C@H]2CC=C(CO)O2)cc1F	108%
COc1ccc(Nc2nccc(Nc3ccc4[nH]ncc4c3)n2)cc1	19.3%
Cc1[nH]c(C(=O)Nc2ccccc2OC2CCNC2)c(Cl)c1Cl (stereo not given)	42.8%
CCN1CCN(CCOc2ccc(CNc3ccc4nc(CCC5CCCCC5)[nH]c4c3)cc2)CC1	17.9%
O=C1NCCS(=O)(=O)/C1=C\C=C\c1cccc(C(F)(F)F)c1	-41.8% (active)
CCCCCCCCCCCCCC[n+]1ccc2c(C)c3c(c(C)c2c1)c1cc(O)ccc1n3CC	-79.4% (active)
CCCc1cc(CCC)n2nc(N)nc2n1	103%
